Our source for the inhibition values is PubChem BioAssay AID504441 (Broad Institute, 2011).

In general, inhibition refers to the change of the read-out against control, counted positive when it falls.

Molecules are shown by their SMILES. The campaign covered roughly 310,000 compounds. About 1,300 (0.42%) were called active. Cut-off read from the data, not from the text of the source: active = inhibition above about 50%; inactive = the rest. This excerpt belongs to a sample that is enriched for actives.

This assay addresses Dual specificity tyrosine-phosphorylation-regulated kinase 1A (Rattus norvegicus) (UniProt Q63470). Put plainly: inhibition of Dyrk1A kinase activity – biochemical, single point, plate reader, primary screen (AID 504441).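 Note: plate controls were vehicle with enzyme for no effect and no enzyme for full effect.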 The conditions noted are these: ADP-Glo luminescence, NFATc1 peptide, at 12.5 µM, stronger effect = higher value.
Consider `CC(C)c1ccc(C=NNc2ccc([N+](=O)[O-])cn2)cc1`, for which the inhibition was -3.91% (inactive).
`O=C1CSC(=S)N1/N=C/c1ccc(O)c([N+](=O)[O-])c1`: the inhibition was 90.8% (active).
With `CCN1C(=NCCc2cccnc2)N[C@@H](c2ccccc2)C(C(=O)OC)=C1C`, the inhibition is 53.7% (active).
Under `CC(=O)OCC1(O)CC23CCC4c5ccoc5CCC4(C)C2CCC1C3` (stereo not drawn) stands 7.82% (inactive).
As to `O=C1/C(=C\c2ccc(O)cc2)CCC1CNc1ccc(Cl)cc1` (stereo not drawn), the inhibition is 2.38% (inactive).
Under `CC(=O)Nc1cccc(C(=O)OCC(=O)c2ccc3c(c2)OCO3)c1` stands 69.4% (active).
The value for `CCOC(=O)C1CCCN(C(=O)C2CCN(S(=O)(=O)c3ccc(Cl)c(C(F)(F)F)c3)CC2)C1` (stereo not drawn) was -9.38% (inactive).
In the case of `NC(=O)c1ncn([C@@H]2O[C@H](CN=C3NS(=O)(=O)c4ccccc43)[C@@H](O)[C@H]2O)n1`, the inhibition was 3.02% (inactive).
As to `N#Cc1cccc(CN2CCC(=O)N([C@H](CO)c3ccccc3)CC2)c1`, the inhibition is 50.1% (active).
As to `CN(C)C(=S)N=c1ssc(=S)n1Cc1ccco1`, the inhibition is 0.385% (inactive).
As to `Cc1ccnc(NS(=O)(=O)c2ccc(NC(=O)c3oc4ccc(F)cc4c3C)cc2)n1`, the inhibition is 1.02% (inactive).
Consider `CCOCCCNC(=O)C(NC(=O)c1ccccc1O)c1ccccc1` (stereo not drawn), for which the inhibition is 2.95% (inactive).
As to `CCC1(C)COC(c2ccc(OC)c(OC)c2)OC1` (stereo not drawn), the inhibition is 2.1% (inactive).
As for `CCc1cc2c(NC(Cc3ccccc3)C(=O)O)ncnc2s1` (stereo not drawn), the inhibition was 2.6% (inactive).
As to `Cc1[nH]c2ccccc2c1CCN(Cc1cccs1)C(=S)NC(C)(C)C`, the inhibition is -4.25% (inactive).
The value for `CN1C(c2ccc(F)cc2)=CS/C1=C(/C#N)c1nnc2n1-c1ccccc1SC2` was -1.31% (inactive).
Regarding `COc1cccc(C=CC(=O)C=CC=Cc2ccccc2)c1`, the inhibition is -2.98% (inactive).
Under `O=C(O)C(c1cccs1)C1(O)CCCCC1` (stereo not drawn) stands 2.77% (inactive).
Under `COc1ccc2oc(N)nc2c1` stands 7.05% (inactive); under `Oc1ccccc1/C=N/n1c(-c2cccs2)n[nH]c1=S`, -4.73% (inactive); under `CCN1CCC(O)(/C=C/c2ccc(C)cc2)C(C(=O)/C=C/c2ccc(C)cc2)C1` (stereo not drawn), -5.12% (inactive).
As to `CC1CCCN(C(=O)Cn2c(=O)oc3cc(S(=O)(=O)N4CCCCC4C)ccc32)C1` (stereo not drawn), the inhibition is 0.0944% (inactive).
The value for `O=C(CC(O)(C(F)(F)F)C(F)(F)F)Nc1ccc(Cl)c(Cl)c1` was 53.9% (active).
As for `Cc1ccccc1Nc1nc(-c2cccnc2)cs1`, the inhibition is 9.73% (inactive).
As to `Cc1ccc(S(=O)(=O)N2C[C@@H]3CCCC[C@@H]3[C@@H](C)[C@H]2c2cn(Cc3ccccc3)c3ccc(F)cc23)cc1`, the inhibition is -0.552% (inactive).
The value for `O=C1NCC(Nc2ccccc2)C(=O)N1` (stereo not drawn) was -0.332% (inactive); that for `O=C(Nc1ccc(S(=O)(=O)N2CCOCC2)cc1)C1CCN(S(=O)(=O)c2ccc(Cl)cc2)CC1` was 7.12% (inactive); that for `COc1cc(OC)cc(-c2cc3ccc(F)cc3cn2)c1` was 13.1% (inactive).
